Measured values reported in the supplement of paper PMC11732987, “Enantioselective OTUD7B fragment discovery through chemoproteomics screening and high-throughput optimisation” (Communications Chemistry, 2025).

What was measured:
Assay in all cases: log2 ratio of Biotin-Ahx-Ub-VS probe labelling (fragment/DMSO); higher = less target engagement (more negative = stronger competition), active = hit call of the paper (q ≤ 0.05, log2 ratio ≤ -1)
Details in all cases: compound concentration: 200 uM; treatment time: 3 h
[1] = target: USP34 (UniProt Q70CQ2)
Procedure, shortened: (§1)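 Average log2 ratios of fragment over vehicle were obtained by unpaired t-test from global-median-normalised Spectronaut label-free quantities. Proteins with ≥2 unique peptides were included. HEK293T lysate (495 µg per sample) was treated in triplicate with fragment at 200 µM or vehicle for 3 h, then with Biotin-Ahx-Ub-VS at 0.5 µM final for 1 h, and labelled DUBs were NeutrAvidin-enriched and run by diaPASEF LC-MS/MS.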

[2] = target: T1, USP36 (UniProt Q9P275)
T1 sequence (whole entry): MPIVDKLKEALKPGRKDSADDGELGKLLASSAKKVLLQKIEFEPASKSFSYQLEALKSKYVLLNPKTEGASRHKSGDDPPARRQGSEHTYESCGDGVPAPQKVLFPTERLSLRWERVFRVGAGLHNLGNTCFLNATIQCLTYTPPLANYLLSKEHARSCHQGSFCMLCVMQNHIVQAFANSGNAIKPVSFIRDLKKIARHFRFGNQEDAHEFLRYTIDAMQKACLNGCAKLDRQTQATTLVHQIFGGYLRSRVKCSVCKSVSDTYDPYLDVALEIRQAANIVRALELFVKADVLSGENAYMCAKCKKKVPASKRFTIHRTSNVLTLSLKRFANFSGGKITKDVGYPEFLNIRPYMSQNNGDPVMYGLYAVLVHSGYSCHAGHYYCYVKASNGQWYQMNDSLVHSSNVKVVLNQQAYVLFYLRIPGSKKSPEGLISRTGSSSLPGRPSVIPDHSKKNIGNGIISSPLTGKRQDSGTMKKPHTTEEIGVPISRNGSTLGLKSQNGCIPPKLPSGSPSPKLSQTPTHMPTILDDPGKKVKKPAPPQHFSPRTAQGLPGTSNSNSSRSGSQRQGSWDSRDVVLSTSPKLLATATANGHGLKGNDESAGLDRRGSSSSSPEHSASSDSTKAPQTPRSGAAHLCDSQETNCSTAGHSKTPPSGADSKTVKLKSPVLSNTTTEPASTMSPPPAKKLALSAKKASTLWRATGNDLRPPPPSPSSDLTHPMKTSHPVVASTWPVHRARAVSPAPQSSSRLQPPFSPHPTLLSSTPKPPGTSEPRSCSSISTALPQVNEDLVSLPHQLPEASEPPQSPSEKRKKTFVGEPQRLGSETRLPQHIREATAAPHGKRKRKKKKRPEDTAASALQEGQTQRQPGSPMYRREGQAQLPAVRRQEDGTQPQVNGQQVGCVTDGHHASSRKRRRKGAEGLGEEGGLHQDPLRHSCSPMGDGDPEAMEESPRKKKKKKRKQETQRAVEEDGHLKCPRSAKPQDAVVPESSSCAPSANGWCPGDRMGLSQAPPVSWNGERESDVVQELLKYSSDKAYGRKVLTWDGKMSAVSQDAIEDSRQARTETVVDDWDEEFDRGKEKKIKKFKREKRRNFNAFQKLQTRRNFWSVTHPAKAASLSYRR
Procedure, shortened: as §1

[3] = target: T2, USP38 (UniProt Q8NB14)
T2 sequence (whole entry): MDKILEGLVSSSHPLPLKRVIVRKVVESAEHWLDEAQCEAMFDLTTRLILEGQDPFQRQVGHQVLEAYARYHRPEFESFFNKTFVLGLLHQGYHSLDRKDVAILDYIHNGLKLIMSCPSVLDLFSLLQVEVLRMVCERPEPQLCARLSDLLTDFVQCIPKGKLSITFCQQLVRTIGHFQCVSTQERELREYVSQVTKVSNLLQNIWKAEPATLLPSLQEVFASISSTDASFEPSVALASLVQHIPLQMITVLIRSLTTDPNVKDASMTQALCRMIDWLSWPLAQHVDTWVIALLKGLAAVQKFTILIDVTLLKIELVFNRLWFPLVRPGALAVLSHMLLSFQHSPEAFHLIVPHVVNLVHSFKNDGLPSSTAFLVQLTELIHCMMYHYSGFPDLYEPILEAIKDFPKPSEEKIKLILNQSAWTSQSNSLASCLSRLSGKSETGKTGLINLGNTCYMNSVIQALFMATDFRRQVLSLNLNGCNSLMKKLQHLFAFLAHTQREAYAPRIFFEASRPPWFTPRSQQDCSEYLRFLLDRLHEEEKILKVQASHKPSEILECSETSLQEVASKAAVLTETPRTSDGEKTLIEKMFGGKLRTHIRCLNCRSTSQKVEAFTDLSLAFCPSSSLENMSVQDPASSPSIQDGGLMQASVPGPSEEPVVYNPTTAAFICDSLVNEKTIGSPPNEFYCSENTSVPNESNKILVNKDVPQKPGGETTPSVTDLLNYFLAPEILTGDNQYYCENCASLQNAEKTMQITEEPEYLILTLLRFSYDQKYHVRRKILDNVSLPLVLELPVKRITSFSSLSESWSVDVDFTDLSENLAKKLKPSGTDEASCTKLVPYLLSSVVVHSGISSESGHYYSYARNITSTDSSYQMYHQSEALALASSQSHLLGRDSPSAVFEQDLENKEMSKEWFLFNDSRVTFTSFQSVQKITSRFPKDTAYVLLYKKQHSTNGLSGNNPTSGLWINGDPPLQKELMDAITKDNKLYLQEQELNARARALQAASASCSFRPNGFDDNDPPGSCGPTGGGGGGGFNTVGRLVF
Procedure, shortened: as §1

[4] = target: T3, USP39 (UniProt Q53GS9)
T3 sequence (whole entry): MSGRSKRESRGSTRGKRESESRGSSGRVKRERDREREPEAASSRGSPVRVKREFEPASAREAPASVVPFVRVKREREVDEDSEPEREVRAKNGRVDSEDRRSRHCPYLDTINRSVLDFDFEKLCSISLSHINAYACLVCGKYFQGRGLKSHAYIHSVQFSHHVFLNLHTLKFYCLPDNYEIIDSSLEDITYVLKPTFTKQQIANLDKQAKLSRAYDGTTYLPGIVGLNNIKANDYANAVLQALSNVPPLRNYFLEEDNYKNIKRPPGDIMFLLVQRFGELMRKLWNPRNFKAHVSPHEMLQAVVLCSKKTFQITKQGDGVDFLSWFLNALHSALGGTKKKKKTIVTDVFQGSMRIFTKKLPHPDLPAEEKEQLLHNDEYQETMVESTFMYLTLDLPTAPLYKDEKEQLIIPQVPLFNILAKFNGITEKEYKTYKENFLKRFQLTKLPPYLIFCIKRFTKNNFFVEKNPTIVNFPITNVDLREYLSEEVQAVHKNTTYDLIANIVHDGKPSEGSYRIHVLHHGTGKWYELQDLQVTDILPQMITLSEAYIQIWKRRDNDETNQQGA
Procedure, shortened: as §1

[5] = target: T4, USP4 (UniProt Q13107)
T4 sequence (whole entry): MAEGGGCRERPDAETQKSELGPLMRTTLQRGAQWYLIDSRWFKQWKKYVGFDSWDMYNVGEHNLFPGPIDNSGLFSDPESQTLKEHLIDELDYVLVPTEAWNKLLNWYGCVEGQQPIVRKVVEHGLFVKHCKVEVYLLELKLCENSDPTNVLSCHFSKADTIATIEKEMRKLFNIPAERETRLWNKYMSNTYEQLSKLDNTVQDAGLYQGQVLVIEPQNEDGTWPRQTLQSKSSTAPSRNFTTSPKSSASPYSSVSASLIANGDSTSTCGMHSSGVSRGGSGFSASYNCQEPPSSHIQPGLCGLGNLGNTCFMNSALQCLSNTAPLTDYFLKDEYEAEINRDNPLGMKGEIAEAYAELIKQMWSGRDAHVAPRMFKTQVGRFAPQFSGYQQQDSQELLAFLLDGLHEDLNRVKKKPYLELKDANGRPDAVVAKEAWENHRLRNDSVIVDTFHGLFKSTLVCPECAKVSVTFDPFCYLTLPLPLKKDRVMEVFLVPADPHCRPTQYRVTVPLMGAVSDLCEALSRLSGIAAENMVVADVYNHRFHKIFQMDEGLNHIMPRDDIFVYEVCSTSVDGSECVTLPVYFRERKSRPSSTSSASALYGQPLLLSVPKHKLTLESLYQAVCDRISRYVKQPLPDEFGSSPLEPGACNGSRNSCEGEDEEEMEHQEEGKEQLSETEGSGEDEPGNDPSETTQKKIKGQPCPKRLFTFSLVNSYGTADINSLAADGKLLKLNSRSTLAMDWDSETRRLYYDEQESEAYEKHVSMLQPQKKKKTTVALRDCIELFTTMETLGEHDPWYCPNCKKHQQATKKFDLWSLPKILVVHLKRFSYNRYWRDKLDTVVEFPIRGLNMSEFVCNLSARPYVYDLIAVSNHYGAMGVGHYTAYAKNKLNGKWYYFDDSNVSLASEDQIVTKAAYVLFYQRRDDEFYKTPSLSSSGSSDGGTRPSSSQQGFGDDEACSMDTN
Procedure, shortened: as §1

Measured: log2 ratio of Biotin-Ahx-Ub-VS probe labelling

Sequence of USP34 (Q70CQ2 whole entry, the tested form may be a part): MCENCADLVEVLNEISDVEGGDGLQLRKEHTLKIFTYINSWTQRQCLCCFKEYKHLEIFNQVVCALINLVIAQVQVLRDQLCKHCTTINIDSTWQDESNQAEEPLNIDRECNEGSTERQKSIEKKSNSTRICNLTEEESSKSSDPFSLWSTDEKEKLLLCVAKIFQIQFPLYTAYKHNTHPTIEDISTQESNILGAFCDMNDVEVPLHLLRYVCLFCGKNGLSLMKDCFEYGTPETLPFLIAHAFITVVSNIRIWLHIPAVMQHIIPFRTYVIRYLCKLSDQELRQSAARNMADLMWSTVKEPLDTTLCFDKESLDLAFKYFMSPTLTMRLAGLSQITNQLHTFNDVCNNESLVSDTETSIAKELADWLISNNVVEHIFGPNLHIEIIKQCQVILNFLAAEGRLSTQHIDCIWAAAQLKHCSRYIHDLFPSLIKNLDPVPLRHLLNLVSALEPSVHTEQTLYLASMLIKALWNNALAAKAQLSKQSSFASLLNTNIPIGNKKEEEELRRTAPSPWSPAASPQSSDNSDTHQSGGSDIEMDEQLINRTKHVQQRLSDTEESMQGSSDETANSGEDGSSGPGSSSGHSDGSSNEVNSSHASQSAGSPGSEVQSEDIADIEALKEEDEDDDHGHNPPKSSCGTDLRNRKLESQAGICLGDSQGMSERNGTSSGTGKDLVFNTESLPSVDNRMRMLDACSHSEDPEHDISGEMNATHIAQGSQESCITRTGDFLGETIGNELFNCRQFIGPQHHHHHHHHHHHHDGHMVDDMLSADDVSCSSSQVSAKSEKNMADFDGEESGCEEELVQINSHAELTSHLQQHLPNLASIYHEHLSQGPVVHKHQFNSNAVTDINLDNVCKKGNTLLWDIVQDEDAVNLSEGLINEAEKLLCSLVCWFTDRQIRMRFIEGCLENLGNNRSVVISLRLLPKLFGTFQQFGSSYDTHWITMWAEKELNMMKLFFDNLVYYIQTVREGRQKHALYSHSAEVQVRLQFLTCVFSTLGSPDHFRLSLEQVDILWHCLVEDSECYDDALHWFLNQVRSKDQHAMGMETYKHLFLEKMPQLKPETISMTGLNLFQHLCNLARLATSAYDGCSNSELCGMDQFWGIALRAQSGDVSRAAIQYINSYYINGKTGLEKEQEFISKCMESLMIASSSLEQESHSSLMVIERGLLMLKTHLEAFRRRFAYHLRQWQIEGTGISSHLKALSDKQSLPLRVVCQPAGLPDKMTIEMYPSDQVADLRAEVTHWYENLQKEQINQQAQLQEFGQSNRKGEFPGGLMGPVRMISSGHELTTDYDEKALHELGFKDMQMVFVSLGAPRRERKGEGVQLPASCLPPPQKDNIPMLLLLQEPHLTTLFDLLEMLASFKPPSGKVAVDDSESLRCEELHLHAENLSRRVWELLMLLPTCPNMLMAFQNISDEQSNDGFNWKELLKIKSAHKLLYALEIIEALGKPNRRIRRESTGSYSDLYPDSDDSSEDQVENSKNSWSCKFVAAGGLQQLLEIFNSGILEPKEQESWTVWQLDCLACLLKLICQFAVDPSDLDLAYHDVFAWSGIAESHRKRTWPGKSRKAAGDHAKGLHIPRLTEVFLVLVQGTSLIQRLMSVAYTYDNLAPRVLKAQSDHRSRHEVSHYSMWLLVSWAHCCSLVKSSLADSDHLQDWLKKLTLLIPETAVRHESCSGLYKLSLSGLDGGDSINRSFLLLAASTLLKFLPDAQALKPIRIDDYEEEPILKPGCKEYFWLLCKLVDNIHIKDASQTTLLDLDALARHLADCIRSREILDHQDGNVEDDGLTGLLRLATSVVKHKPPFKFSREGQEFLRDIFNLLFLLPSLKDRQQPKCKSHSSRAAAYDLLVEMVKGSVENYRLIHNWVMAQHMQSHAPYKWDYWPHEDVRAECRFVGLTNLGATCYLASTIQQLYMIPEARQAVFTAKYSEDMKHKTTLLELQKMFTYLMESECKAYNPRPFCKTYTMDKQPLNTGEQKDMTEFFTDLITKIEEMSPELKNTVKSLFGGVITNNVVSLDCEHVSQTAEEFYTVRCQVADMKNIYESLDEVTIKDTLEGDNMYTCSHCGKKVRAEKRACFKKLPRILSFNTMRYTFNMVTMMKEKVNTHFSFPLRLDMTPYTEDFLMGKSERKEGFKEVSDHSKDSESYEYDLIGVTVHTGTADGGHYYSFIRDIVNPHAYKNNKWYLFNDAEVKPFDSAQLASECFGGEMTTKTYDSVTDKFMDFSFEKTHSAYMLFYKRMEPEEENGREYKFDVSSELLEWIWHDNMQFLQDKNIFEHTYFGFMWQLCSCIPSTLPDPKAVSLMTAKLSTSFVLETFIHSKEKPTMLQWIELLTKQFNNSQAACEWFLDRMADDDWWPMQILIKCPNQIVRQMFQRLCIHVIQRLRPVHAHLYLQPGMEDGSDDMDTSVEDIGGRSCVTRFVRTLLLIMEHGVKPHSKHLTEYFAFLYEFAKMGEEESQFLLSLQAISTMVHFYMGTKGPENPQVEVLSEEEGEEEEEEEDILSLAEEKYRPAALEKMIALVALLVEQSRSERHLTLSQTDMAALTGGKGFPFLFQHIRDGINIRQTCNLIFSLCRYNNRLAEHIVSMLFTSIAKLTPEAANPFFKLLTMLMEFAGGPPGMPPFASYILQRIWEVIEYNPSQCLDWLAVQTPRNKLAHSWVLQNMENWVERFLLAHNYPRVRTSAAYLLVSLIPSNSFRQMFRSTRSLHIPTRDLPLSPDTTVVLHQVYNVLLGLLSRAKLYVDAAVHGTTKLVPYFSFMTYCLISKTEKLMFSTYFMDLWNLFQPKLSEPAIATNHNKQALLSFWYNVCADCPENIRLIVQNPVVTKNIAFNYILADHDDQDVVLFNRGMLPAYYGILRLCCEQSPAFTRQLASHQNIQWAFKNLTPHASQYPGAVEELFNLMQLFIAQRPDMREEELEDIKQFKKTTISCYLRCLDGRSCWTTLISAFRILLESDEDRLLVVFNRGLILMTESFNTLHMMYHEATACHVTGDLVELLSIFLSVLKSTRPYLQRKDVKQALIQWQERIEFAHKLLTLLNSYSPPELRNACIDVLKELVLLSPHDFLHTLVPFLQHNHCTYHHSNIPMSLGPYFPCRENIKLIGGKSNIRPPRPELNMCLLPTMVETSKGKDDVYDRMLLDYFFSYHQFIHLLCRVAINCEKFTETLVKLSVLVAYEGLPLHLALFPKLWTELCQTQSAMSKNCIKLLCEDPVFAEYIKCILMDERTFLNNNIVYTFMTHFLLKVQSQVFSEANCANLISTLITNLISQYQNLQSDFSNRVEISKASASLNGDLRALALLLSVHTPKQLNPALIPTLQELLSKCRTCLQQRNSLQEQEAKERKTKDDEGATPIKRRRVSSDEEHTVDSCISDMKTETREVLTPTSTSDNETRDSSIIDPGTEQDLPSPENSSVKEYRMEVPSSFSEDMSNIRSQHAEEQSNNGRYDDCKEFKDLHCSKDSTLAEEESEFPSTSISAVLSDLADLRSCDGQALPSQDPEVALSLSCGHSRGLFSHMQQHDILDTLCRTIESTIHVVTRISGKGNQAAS

O=C(CCl)NCC(=O)N1CCCC1
inactive: [1] 0.0366 | [2] -0.0373 | [3] 0.115 | [4] 0.319 | [5] -0.0182
